Experiment [1] in a line: optical density shifts of acrAB sulA E. coli – strain DRC41, OD650, 48 h, E. coli filamentation inducer project, primary screen (AID 1152).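 Note: E. coli MC1000 strain DRC41 lacking acrAB efflux pump and sulA.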 To be noted: higher = more signal, called active from +8 up or from −8 down.
Experiment [2] in a line: probe aLefty1 binding on compound microarray – biochemical, small-molecule microarray, 635/667 nm fluorescence, primary screen (AID 1153).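 Note: score merges spot fluorescence with signal-to-noise ratio from the scanned slide images.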 To be noted: higher = more signal.
The nature of experiment [3]: plasmodial surface anion channel blockers, osmotic lysis – cell-based, P. falciparum Indochina, OD700, 1 h, primary screen (AID 1154). To be noted: P. falciparum Indochina infected RBC osmotic lysis, higher = more signal, called active from +8 up or from −8 down.
The nature of experiment [4]: plasmodial surface anion channel blockers, osmotic lysis – cell-based, P. falciparum Indochina, OD700, 2 h, primary screen (AID 1155).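 Note: lysis reports solute entry through the parasite surface anion channel PSAC.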 To be noted: P. falciparum Indochina infected erythrocytes, higher = more signal, called active from +8 up or from −8 down.
A short description of experiment [5]: changes in parasitized red cell lysis, either direction – P. falciparum Indochina, OD700, 3 h, PSAC antagonist project, primary screen (AID 1156). To be noted: P. falciparum-infected erythrocytes, osmotic lysis, higher = more signal, called active from +8 up or from −8 down.
The nature of experiment [6]: plasmodial surface anion channel blockers, osmotic lysis – cell-based, P. falciparum Indochina, OD700, 18 h, primary screen (AID 1157). To be noted: P. falciparum Indochina infected erythrocytes, osmotic lysis OD700, 18 h; higher = more signal, called active from +8 up or from −8 down.
The nature of experiment [7]: S6 kinase pathway phospho-S6 level changes – cell-based, A549, cytoblot, luminescence, serum-stimulated, primary screen (AID 1158).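 Note: serum-stimulated A549 lung adenocarcinoma cells; signal is phosphorylated S6 detected by cytoblot immunostaining with HRP secondary.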 To be noted: 5 h, higher = more signal.
Experiment [8] concerns the target NADPH oxidase 2 (Homo sapiens) (UniProt P04839). The experiment is described as follows: compounds shifting NOX2 Amplex Red fluorescence – cell-based, HEK293-NOX2, PMA-stimulated, NOX inhibitor project, primary screen (AID 1159). Note: test concentration not given here. To be noted: 45 min, higher = more signal, called active from +8 up or from −8 down.
The target of experiment [9] is NADPH oxidase 4 (Homo sapiens) (UniProt Q9NPH5). Put plainly: compounds shifting NOX4 Amplex Red fluorescence – cell-based, HEK293-NOX4, tetracycline-induced, NOX inhibitor project, primary screen (AID 1160). To be noted: HEK293-NOX4, Amplex Red H2O2 fluorescence, 45 min; higher = more signal, called active from +8 up or from −8 down.
Experiment [10] has as its target NADPH oxidase 5 (Homo sapiens) (UniProt Q96PH1). The experiment is described as follows: compounds shifting NOX5 Amplex Red fluorescence – cell-based, HEK293-NOX5, NOX inhibitor project, primary screen (AID 1161). To be noted: HEK293-NOX5, ionomycin, 45 min, higher = more signal.
Experiment [11] in a line: compound effects on lung adenocarcinoma cell viability – A549, calcein-AM fluorescence, 48 h, basal, profiling panel (AID 1162). Note: test concentration not given here. To be noted: higher = more signal.
Experiment [12] in a line: compound effects on differentiated 3T3-L1 adipocyte viability – cell-based, 3T3-L1 adipocytes, calcein-AM fluorescence, 48 h, basal, profiling panel (AID 1163). Note: test concentration not given here. To be noted: 3T3-L1 adipocytes viability, higher = more signal.
Experiment [13] in a line: compound effects on hepatocellular carcinoma cell viability – HepG2, calcein-AM fluorescence, 48 h, basal, profiling panel (AID 1164). Note: test concentration not given here. To be noted: higher = more signal.
The nature of experiment [14]: compound effects on multiple myeloma cell viability – MM1S, calcein-AM fluorescence, 48 h, basal, profiling panel (AID 1165).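 Note: viability of MM1S multiple myeloma cells under basal unstimulated conditions; test concentration not given here.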 To be noted: higher = more signal.
The nature of experiment [15]: calcein-AM signal in unstimulated myeloma cells – cell-based, calcein-AM fluorescence, 48 h, PK04 Diversity Set, profiling panel (AID 1166).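 Note: cells grown under basal conditions without added stimulus; test concentration not given here.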 To be noted: RPMI8226 myeloma viability, higher = more signal.
A short description of experiment [16]: JC-1 mitochondrial signal, unstimulated HepG2 cells – cell-based, JC-1 fluorescence, 24 h, 100 nL compound, profiling panel (AID 1167). Note: test concentration not given here. To be noted: HepG2 mitochondrial potential, higher = more signal.
Experiment [17] in a line: JC-1 mitochondrial signal, unstimulated adipocytes – cell-based, JC-1 fluorescence, 3T3-L1 adipocytes, 24 h, 100 nL compound, profiling panel (AID 1168). Note: test concentration not given here. To be noted: JC-1 mitochondrial fluorescence, higher = more signal, called active from +8 up or from −8 down.
Experiment [18] is described as follows: JC-1 mitochondrial signal, unstimulated myeloma cells – cell-based, JC-1 fluorescence, RPMI8226, 24 h, 100 nL compound, profiling panel (AID 1169). Note: test concentration not given here. To be noted: JC-1 mitochondrial potential fluorescence, higher = more signal.
Experiment [19] can be described thus: JC-1 mitochondrial signal, unstimulated MM1S myeloma – cell-based, JC-1 fluorescence, 24 h, 100 nL compound, profiling panel (AID 1170). Note: test concentration not given here. To be noted: MM1S mitochondrial potential, higher = more signal.
Experiment [20] can be described thus: resazurin metabolic signal in A549 cells – cell-based, resazurin fluorescence, 24 h, PK04 Diversity Set, profiling panel (AID 1171). Note: test concentration not given here. To be noted: A549 viability, higher = more signal, called active from +8 up or from −8 down.

Structures are written as SMILES. The source made the active and inactive calls.

Sequence of NADPH oxidase 2 (Homo sapiens) (P04839 whole entry, looked up): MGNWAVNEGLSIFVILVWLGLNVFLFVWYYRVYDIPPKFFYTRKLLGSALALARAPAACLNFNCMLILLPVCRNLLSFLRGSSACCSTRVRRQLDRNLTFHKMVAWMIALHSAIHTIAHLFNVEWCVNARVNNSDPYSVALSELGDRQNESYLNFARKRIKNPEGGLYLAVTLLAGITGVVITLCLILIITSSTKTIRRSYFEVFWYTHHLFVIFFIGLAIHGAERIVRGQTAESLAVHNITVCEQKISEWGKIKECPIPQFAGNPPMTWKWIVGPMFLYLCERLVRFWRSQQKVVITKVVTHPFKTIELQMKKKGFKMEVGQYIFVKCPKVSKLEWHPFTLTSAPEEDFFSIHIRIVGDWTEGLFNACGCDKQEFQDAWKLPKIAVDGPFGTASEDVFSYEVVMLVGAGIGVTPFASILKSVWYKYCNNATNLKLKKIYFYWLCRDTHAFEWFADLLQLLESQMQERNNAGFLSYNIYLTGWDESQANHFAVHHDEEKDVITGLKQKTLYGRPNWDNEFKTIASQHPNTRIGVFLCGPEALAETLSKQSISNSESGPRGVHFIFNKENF
Sequence of NADPH oxidase 5 (Homo sapiens) (Q96PH1 whole entry, looked up): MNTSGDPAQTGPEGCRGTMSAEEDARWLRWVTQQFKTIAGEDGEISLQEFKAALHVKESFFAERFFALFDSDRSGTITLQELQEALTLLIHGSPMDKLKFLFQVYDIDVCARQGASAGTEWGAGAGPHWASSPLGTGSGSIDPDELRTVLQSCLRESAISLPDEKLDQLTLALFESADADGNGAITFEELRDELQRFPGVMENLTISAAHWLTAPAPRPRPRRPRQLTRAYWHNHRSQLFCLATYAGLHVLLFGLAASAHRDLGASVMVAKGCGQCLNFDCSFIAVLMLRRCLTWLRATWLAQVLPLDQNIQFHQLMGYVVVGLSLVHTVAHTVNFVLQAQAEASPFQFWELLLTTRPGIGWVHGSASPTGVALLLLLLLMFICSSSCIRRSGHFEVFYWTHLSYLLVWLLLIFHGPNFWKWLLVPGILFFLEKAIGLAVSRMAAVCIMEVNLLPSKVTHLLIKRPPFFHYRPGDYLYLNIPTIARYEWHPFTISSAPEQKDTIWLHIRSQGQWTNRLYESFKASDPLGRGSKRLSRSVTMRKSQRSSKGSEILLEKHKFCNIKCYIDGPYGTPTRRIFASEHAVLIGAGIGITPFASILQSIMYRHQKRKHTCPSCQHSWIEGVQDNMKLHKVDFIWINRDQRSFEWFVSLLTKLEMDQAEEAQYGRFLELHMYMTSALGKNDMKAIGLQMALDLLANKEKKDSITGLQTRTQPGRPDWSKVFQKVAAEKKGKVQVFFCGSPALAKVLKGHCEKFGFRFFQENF
Sequence of NADPH oxidase 4 (Homo sapiens) (Q9NPH5 whole entry, looked up): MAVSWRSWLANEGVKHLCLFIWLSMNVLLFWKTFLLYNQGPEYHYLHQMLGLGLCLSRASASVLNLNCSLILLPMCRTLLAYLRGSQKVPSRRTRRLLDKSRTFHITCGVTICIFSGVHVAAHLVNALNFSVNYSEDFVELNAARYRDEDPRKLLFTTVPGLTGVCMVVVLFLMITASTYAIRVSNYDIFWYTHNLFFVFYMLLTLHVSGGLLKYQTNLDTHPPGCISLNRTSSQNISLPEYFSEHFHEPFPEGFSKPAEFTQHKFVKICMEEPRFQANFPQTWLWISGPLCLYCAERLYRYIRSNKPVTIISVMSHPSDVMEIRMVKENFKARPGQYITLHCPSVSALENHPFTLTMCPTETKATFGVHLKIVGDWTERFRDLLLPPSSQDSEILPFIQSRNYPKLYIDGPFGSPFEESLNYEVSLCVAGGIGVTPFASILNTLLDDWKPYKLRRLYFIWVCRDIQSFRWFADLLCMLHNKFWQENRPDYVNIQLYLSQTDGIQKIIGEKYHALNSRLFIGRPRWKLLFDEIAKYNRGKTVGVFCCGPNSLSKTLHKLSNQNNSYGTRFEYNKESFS

As for `C=CCOC(=O)[C@H]1[C@@H]2C(=O)O[C@@H](c3ccccc3)[C@@H](c3ccccc3)N2[C@@H](c2ccc(OCCOC(=O)[C@@H]3C[C@@H]4C(=O)N[C@@H](CCCCNC(C)=O)C(=O)N4[C@@H]3c3ccc(O)cc3)cc2)[C@]12C(=O)Nc1ccccc12`, the z-score in [1] was -0.226 (inactive); in experiment [3] it was 3.21 (inactive); in experiment [4] it was 1.61 (inactive); in [5], 4.15 (inactive); in [6], 0.841 (inactive); in [7], -0.0842. Further, the z-score in experiment [8] is 1.56 (inactive); in experiment [9] it was 0.962 (inactive); in experiment [10], 0.576; in experiment [11], -0.41; in experiment [12], 1.85; in experiment [13], -0.578. The z-score in [14] was -0.0774; in [15], -0.133; in experiment [16], -1.7; in experiment [17], 0.703 (inactive); in experiment [18] it was -0.611; in experiment [19], -0.95. The z-score in experiment [20] is -1.57 (inactive). The same compound had a composite z-score in experiment [2] of 0.379.
With `CC(C)N1C(=O)c2ccccc2[C@](C)(C(=O)NCCN2CCOCC2)[C@@H]1c1ccc(CO)cc1`, the z-score is -0.469 (inactive) in experiment [1]; 2.19 (inactive) in experiment [3]; 0.0259 (inactive) in experiment [4]; 0.914 (inactive) in experiment [5]; 0.426 (inactive) in experiment [6]; -0.522 in [7]. Further, the z-score was 1.05 (inactive) in experiment [8]; 0.627 (inactive) in experiment [9]; 0.283 in [10]; -0.291 in experiment [11]; -0.748 in [12]; 0.458 in [13]. Besides, the z-score in experiment [14] is -1.69; in experiment [15], 0.0409; in experiment [16] it was 0.916; in [17] it was -0.537 (inactive); in experiment [18], 1; in [19], -0.0545. Besides, the z-score in [20] was 0.0569 (inactive). Further, the composite z-score in [2] is 0.0451.
For the compound `COC(=O)[C@@]1(CCS(=O)(=O)c2ccccc2)N=C(c2ccc(OCCCO)cc2)O[C@H]1c1ccccc1CN=[N+]=[N-]`, the z-score in experiment [1] is -0.146 (inactive); in experiment [3], 19.6 (active); in [4], 3.74 (inactive); in [5], 1.26 (inactive); in experiment [6], 1.33 (inactive); in [7], 0.208. The z-score is -0.899 (inactive) in experiment [8]; 0.495 (inactive) in experiment [9]; -0.807 in [10]; -1.33 in experiment [11]; -0.688 in [12]; -1.12 in [13]. The z-score was -1.92 in experiment [14]; -2.59 in experiment [15]; -1.13 in [16]; 0.877 (inactive) in experiment [17]; -1.22 in experiment [18]; -1.56 in experiment [19]. In addition, the z-score in [20] is -2.08 (inactive). Besides, the composite z-score in experiment [2] was determined as 0.365.
As to `CC(C)NC(=O)[C@@]1(C)c2ccccc2C(=O)N(Cc2cc(C(F)(F)F)cc(C(F)(F)F)c2)[C@H]1c1ccc(CO)cc1`, the z-score is -0.204 (inactive) in experiment [1]; 11.8 (active) in experiment [3]; 1.66 (inactive) in experiment [4]; 1.35 (inactive) in experiment [5]; 0.377 (inactive) in [6]; 0.401 in [7]. Also, the z-score in experiment [8] was -1.13 (inactive); in [9] it was 0.154 (inactive); in [10], 0.685; in [11] it was 1.25; in experiment [12], -0.562; in [13], 0.481. Besides, the z-score in [14] was -0.137; in [15] it was -0.825; in [16], 0.718; in experiment [17], 0.468 (inactive); in experiment [18] it was -0.382; in experiment [19], -0.527. Further, the z-score in [20] is -0.558 (inactive). This compound also returned a composite z-score in experiment [2] of 0.0328.

Source of the values: PubChem BioAssay.
